FMDV inh: antivirals against foot and mouth disease virus. FMDV antiviral cell-based qHTS. Potency, µM (doses to about 57.9 µM), without a hit: at the highest dose activity change, negative = inhibition, usual class: inhibitors. AID 1159524. hit rate 1.2% among 410,000; calls by dose curve; tested in HEK293T cells; note: read-out not given here; nearly all actives have a fitted effect of over 45% in size
Tb PYK inh: T. brucei pyruvate kinase inhibition | TbPYK enzyme, Kinase-Glo Plus ATP luminescence, 45 min | Potency, µM (series often up to 76.8 µM), for inactives: at the top dose activity, negative = inhibition, hits mostly inhibitors | hit rate 0.12% among 410,000 | AID 624173; note: nearly all actives have a fitted effect of over 50% in size
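Luminescence from Kinase-Glo Plus, added after a 45-minute room-temperature reaction, served as the end-point read-out. The enzyme and substrate were preincubated with compound before ADP (130 uM final) initiated turnover. Concentration-effect curves came from normalized qHTS data.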
RE007 growth inh: less growth of the S. pombe RE007 Vpr strain; S. pombe RE007 Vpr strain, BacTiter-Glo ATP luminescence, 24 h; Potency, µM (highest dose often 92.2 µM), inactives show at the top dose activity change, negative = less growth, usual class: inhibitors; hit rate 0.21% among 360,000; active = well fitted falling curve with a large enough effect; inconclusive = small, poorly fitted or top-dose-only effect; inactive = no such curve, though single readings can be large or run the other way; note: nearly all actives have a fitted effect of over 50% in size
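Fission yeast strain RE007, carrying one chromosomally integrated HIV-1 vpr copy, was seeded at OD 0.01 in PMG+AL medium with 23 nL pinned compound. After 24 h at 30 °C and 99% humidity, viability was read by BacTiter-Glo luminescence.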
Sm TGR inh: blocks Schistosoma mansoni thioredoxin glutathione reductase; purified TGR, DTNB reduction, TNB absorbance 405 nm; Q962Y6; AID 485364; hit rate 3% among 360,000; Potency, µM (series often up to 114 µM), inactives show top-dose activity change, negative = inhibition, most hits filed as inhibitors; note: nearly all actives have a fitted effect of over 60% in size
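Kinetic colorimetric format: TGR-catalysed, NADPH-driven DTNB reduction monitored via TNB absorbance. Enzyme dispensed at 20 nM; compound exposure 15 min at room temperature before reaction start.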
* hit, by the source's call; ? = inconclusive; . = no result given. Most compounds without a hit are left out; they make up all but 3.7% or so of the library. Unless noted, calls come from the whole dose curve; as a rule, active = well fitted curve in the direction sought with a large enough effect; inconclusive = small, poorly fitted or top-dose-only effect, or another doubt; inactive = no such curve, though single readings can be large; an effect the other way counts as inactive or inconclusive. % is set by controls: 0 for no effect and ±100 for the full control effect; potency is the fitted concentration of half-maximal effect.

SMILES	FMDV inh	Tb PYK inh	RE007 growth inh	Sm TGR inh
Cc1ccc(NC(=O)Cn2cc(S(=O)(=O)N3CCN(c4ccccc4F)CC3)c3ccccc3c2=O)cc1F	-11.1%	-2.8%	.	-2.0%
COc1ccccc1-c1nnc(SCC(=O)Nc2oc(C)c3c(C)n[nH]c(=O)c23)n1C	1.4%	-21.8%	-5.4%	19.3%
COC(=O)C1CCN(C(=O)c2cc(-c3ccc(Cl)s3)nc3ccccc23)CC1	35.5µM*	-2.6%	23.8%	2.0%
NS(=O)(=O)c1ccc(CCNc2ncnc3sccc23)cc1	?	-2.9%	-8.7%	0.0%
Cc1ccc(-n2c(SCC(=O)Nc3ccc4c(c3)OCCO4)nc3c([nH]c4ccccc43)c2=O)cc1	21.6%	3.6%	.	-22.7%
Cc1cc(Nc2ccc(Cl)cc2)nc(NCc2ccccc2)n1	31.6µM*	-6.9%	15.9%	0.0%
COc1ccccc1CN1CCOc2ccc(C(C)(O)CN(C)C)cc2C1 (configuration not stated)	-17.5%	.	.	.
CCOC(=O)COc1ccc(Br)cc1/C=C\c1[nH]c(=O)[nH]c(=O)c1[N+](=O)[O-]	35.5µM*	0.5%	6.8%	?
O=S(=O)(c1ccccc1)c1ncc(C(F)(F)F)cc1Cl	11.2µM*	3.3%	-6.9%	3.98µM*
CC(C)(C)c1ccc(S(=O)(=O)/N=C2\C=C(NS(=O)(=O)c3ccccc3)C(=O)c3ccccc32)cc1	27.7%	-19.6%	-14.7%	-27.0%
Cc1ccc(NC(=O)CSc2nc3nccnc3c(=O)n2CCc2c[nH]c3ccccc23)c(C)c1	-9.8%	3.2%	.	0.5%
C/C(=C(/CCOC(=O)c1ccccc1)SS/C(CCOC(=O)c1ccccc1)=C(\C)N(C=O)Cc1cnc(C)nc1N)N(C=O)Cc1cnc(C)nc1N	.	-9.6%	.	.
Cc1nn(-c2ccccc2)c(OC(=O)c2ccccc2Br)c1S(=O)(=O)c1ccccc1	-8.0%	8.9%	.	-14.5%
COC(=O)c1sc2nc(-c3ccco3)ccc2c1N	-26.6%	?	-16.4%	2.82µM*
Cn1cnnc1SCC(=O)c1cc2ccccc2oc1=O	.	?	-9.6%	8.91µM*
CCc1ccc2c(c1)NC(c1cccnc1)=NC(c1ccc(C(C)(C)C)cc1)=N2	0.0%	-4.6%	.	-9.0%
CC12CC[C@@](C(=O)O)(C(=O)C1=O)C2(C)C	-3.4%	.	.	.
CC1CCc2onc(C(=O)N3CCN(c4ccccc4)CC3)c2C1 (configuration not stated)	10.7%	-7.5%	.	8.9%
COc1ccc(C(C)=O)cc1COC(=O)CNC(=O)c1cc(C)cc(C)c1	-7.4%	4.6%	-2.3%	31.6µM*
COc1ccc(C2C3=C(CC(C)(C)CC3=O)Oc3ncn(Cc4ccco4)c(=N)c32)cc1 (configuration not stated)	28.2µM*	-7.4%	0.3%	-14.0%
Cc1ccccc1-c1noc(-c2ccccc2C(=O)NCc2ccco2)n1	-13.0%	-11.0%	4.0%	12.6µM*
COCCn1c(C)cc(O)c(C(c2ccccc2)N2CCN(CCO)CC2)c1=O (configuration not stated)	-23.3%	-8.4%	.	3.55µM*
CC(=O)Nc1ccc(NC(=O)c2ccc(S(=O)(=O)N(C)c3ccccc3)cc2)cc1	?	0.9%	4.3%	1.1%
CC(O)C(N)C(=O)O (configuration not stated)	.	-9.3%	.	.
O=C1CC(c2nc3ccccc3n2Cc2c(F)cccc2Cl)CN1c1cccc(C(F)(F)F)c1 (configuration not stated)	?	6.6%	.	3.6%
SMILES	FMDV inh	Tb PYK inh	RE007 growth inh	Sm TGR inh
Cc1cc(C)n(Cc2cccc(C(=O)NCC3Cc4cccc(-c5ncccn5)c4O3)c2)n1 (configuration not stated)	-8.0%	.	.	.
O=C(CCCN1C(=O)c2cccnc2Oc2ccc(Cl)cc21)N1CCCCC1	14.4%	5.7%	14.4%	12.6µM*
COc1ccc(C2(C)NC(=O)N(CC(=O)NC(C)c3ccc(CC(C)C)cc3)C2=O)cc1 (configuration not stated)	-17.3%	-9.7%	-15.0%	-4.0%
CC1C(=O)N(Cc2ccccc2F)c2ccccc2N1C(=O)c1c(F)cccc1F (configuration not stated)	35.5µM*	2.2%	-4.7%	-5.2%
Cc1ccc(NC(=O)c2ccccc2)cc1-n1cnnn1	24.8%	-2.7%	-4.6%	20µM*
O=C(O)C1Nc2c(C(=O)N3CCOCC3)cccc2C2C=CCC12 (configuration not stated)	?	?	20.4%	?
CS(=O)(=O)c1ccc(C(=O)OCc2nnc(-c3ccccc3)o2)cc1[N+](=O)[O-]	0.0%	4.7%	32.9%	1.41µM*
CC(=O)c1ccccc1Oc1nc(CN2CCOCC2)nc2scc(-c3cccs3)c12	?	5.9%	16.0%	44.7µM*

Source: PubChem
